From PubChem BioAssay (NCI)
About 83,000 compounds went through this panel and 20% of them were active in at least one assay; those are over-represented in the sample as a whole.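 Cells were grown in 96-well plates and exposed to the test compound at a single concentration for 48 hours; results are reported as percent growth, with values below 10 considered active.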 The source made the active and inactive calls.

Columns and labels:
Experiment in all cases: NCI-60 one-dose screen, 48 h (100 = growth as untreated, 0 = no growth, -100 = all killed)
Settings in all cases: 10 µM unless noted
HCT-15 colon = tested on: HCT-15 colon
HT29 colon = tested on: HT29 colon
SNB-19 CNS = tested on: SNB-19 CNS
U251 CNS = tested on: U251 CNS
PC-3 prostate = tested on: PC-3 prostate
SK-MEL-5 melanoma = tested on: SK-MEL-5 melanoma
UACC-62 melanoma = tested on: UACC-62 melanoma
LOX IMVI melanoma = tested on: LOX IMVI melanoma
SK-MEL-28 melanoma = tested on: SK-MEL-28 melanoma
SNB-75 CNS = tested on: SNB-75 CNS

Measured: growth

N=C(N)c1ccc(-c2ccc(/C=C/c3ccccc3)s2)cc1
active: HCT-15 colon -54% | HT29 colon -2.42% | U251 CNS -46.6% | LOX IMVI melanoma -82.1%
inactive: SNB-19 CNS 24.3% | PC-3 prostate 52.7% | SK-MEL-5 melanoma 81.3% | UACC-62 melanoma 86.2% | SK-MEL-28 melanoma 80.8%

Cc1nc2ccccc2c(/C=C/c2ccc(Cl)cc2)c1C(=O)/C=C/c1ccc(Cl)cc1
active: HCT-15 colon -31.3% | HT29 colon 3.75% | SNB-19 CNS -48.2% | U251 CNS -71.6% | PC-3 prostate -18% | SK-MEL-5 melanoma -71.7% | UACC-62 melanoma -42.9% | LOX IMVI melanoma -93.8% | SK-MEL-28 melanoma -66.6%

CCOc1cccnc1/C=N/NC(N)=S
inactive: HCT-15 colon 40.2% | SNB-75 CNS 68.7% | SNB-19 CNS 69.4% | U251 CNS 36.1% | PC-3 prostate 37.3% | SK-MEL-5 melanoma 55.4% | UACC-62 melanoma 50.6% | LOX IMVI melanoma 35.9% | SK-MEL-28 melanoma 76.1%

c1ccc2c(c1)nc(-n1ccnc1)c1nc3ccccc3n12
inactive: HCT-15 colon 82.7% | SNB-75 CNS 70% | SNB-19 CNS 42.8% | U251 CNS 61.5% | PC-3 prostate 68% | SK-MEL-5 melanoma 68.9% | UACC-62 melanoma 72% | LOX IMVI melanoma 71% | SK-MEL-28 melanoma 82.5%

NC(=O)c1c(NC(=O)c2ccccn2)sc2c1CCC(=O)C2
active: SNB-75 CNS -1.34% | SK-MEL-5 melanoma -19.5% | UACC-62 melanoma -3.06%
inactive: HCT-15 colon 13.4% | SNB-19 CNS 42.7% | U251 CNS 13.6% | PC-3 prostate 10.7% | LOX IMVI melanoma 21.6% | SK-MEL-28 melanoma 39.9%

COc1cc(-c2ncn(/C=C\c3nnco3)n2)cc(C(F)(F)F)c1
active: SNB-75 CNS 4.47% | SK-MEL-5 melanoma -11.8% | LOX IMVI melanoma -27.3% | SK-MEL-28 melanoma 6.79%
inactive: HCT-15 colon 17.6% | SNB-19 CNS 23.3% | U251 CNS 14.7% | PC-3 prostate 33.6% | UACC-62 melanoma 13.2%

COC(=O)/C(=C\c1ccc(OC)cc1)C(=O)N1c2ccccc2Sc2ccccc21
active: SNB-75 CNS 2.37%
inactive: HCT-15 colon 24% | SNB-19 CNS 66.9% | U251 CNS 50.3% | PC-3 prostate 53% | SK-MEL-5 melanoma 41.5% | UACC-62 melanoma 19.5% | LOX IMVI melanoma 50.6% | SK-MEL-28 melanoma 50.9%

O=C(NC(=S)Nc1ccc(-c2nc3ccccc3[nH]2)cc1)c1ccc2ccccc2c1
active: LOX IMVI melanoma -45.8%
inactive: HCT-15 colon 29.2% | SNB-19 CNS 66.2% | U251 CNS 13.9% | PC-3 prostate 22.8% | SK-MEL-5 melanoma 14.7% | UACC-62 melanoma 34.1% | SK-MEL-28 melanoma 40.5%

CC1(C)C(=O)/C(=C\c2cccnc2)C[C@]2(C)[C@H]3CC=C4[C@@H]5C[C@@](C)(C(=O)O)CC[C@]5(C)CC[C@@]4(C)[C@]3(C)CC[C@@H]12
inactive: HCT-15 colon 87.5% | SNB-75 CNS 82% | SNB-19 CNS 96.8% | U251 CNS 89% | PC-3 prostate 75.3% | SK-MEL-5 melanoma 109% | UACC-62 melanoma 97.7% | LOX IMVI melanoma 99.5% | SK-MEL-28 melanoma 109%

N#Cc1cccc(-c2nc3ccccn3c2NCCN2CCOCC2)c1
inactive: HCT-15 colon 105% | SNB-75 CNS 71.1% | SNB-19 CNS 100% | PC-3 prostate 89.5% | SK-MEL-5 melanoma 104% | UACC-62 melanoma 95.5% | LOX IMVI melanoma 92.5% | SK-MEL-28 melanoma 107%

N#Cc1c(N)nc2c(nnn2-c2cccc(Br)c2)c1N
inactive: HCT-15 colon 104% | SNB-75 CNS 97.6% | SNB-19 CNS 95.9% | U251 CNS 93% | PC-3 prostate 91.6% | SK-MEL-5 melanoma 96.4% | UACC-62 melanoma 95.6% | LOX IMVI melanoma 102% | SK-MEL-28 melanoma 117%

COc1cc2nc(Nc3ccc(F)cc3)nc(N)c2cc1OC
inactive: HCT-15 colon 94.7% | SNB-75 CNS 103% | SNB-19 CNS 92.6% | U251 CNS 94% | PC-3 prostate 84.1% | SK-MEL-5 melanoma 90.5% | UACC-62 melanoma 94% | LOX IMVI melanoma 101% | SK-MEL-28 melanoma 105%

Cc1ccc(/C=C(\C#N)n2nnc3cc(Cl)c(Cl)cc32)cc1
inactive: HCT-15 colon 11.7% | SNB-19 CNS 17.7% | PC-3 prostate 12.8% | SK-MEL-5 melanoma 14% | SK-MEL-28 melanoma 41.3%
active: SNB-75 CNS -24.6% | U251 CNS 7.49% | LOX IMVI melanoma -13.4%

N#Cc1c(NC(=O)c2ccccc2I)sc2c1CCCC2
inactive: HT29 colon 17.4% | SNB-75 CNS 16.7% | SNB-19 CNS 39.2% | U251 CNS 29.7% | PC-3 prostate 47.1% | SK-MEL-5 melanoma 19.2% | UACC-62 melanoma 38% | LOX IMVI melanoma 36.8% | SK-MEL-28 melanoma 64.1%
